ERa SRC1 pot: ER-alpha (human) coactivator binding potentiation | P03372 | TR-FRET ERalpha-LBD/SRC-Cy5 coactivator binding, 2 h; 100 = basal binding, no effect | coactivator binding (% of control), % at 25.6 µM | 86,000 tested, 1.3% active | AID 639; in the data active = activity above about 200%;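 also: binding measured in presence of low estradiol as agonist stimulus; 0% = peptide alone without receptor and 100% = receptor with peptide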
Candida biofilm: kills Candida albicans biofilms; C. albicans biofilm + clotrimazole, Alamar Blue; inhibition, % at 6 µM; 85,000 tested, 0.14% active;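 active = inhibition above 20%; inactive = inhibition below 20%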;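 also: preformed 24 hr biofilms exposed to compound for 48 hr; 0% = biofilm without compound and 100% = blank killed by clotrimazole plus chlorhexidine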
MT1-MMP txn act: MT1-MMP promoter transcription activation; HT1080 MT1-MMP promoter luciferase reporter, luminescence, overnight; hits give high values; AID 750; 86,000 tested, 0.16% active; activation factor at 10 µM;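 active = activation factor of at least 2 for MT1-MMP transcription at 10 µM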
ERb coact inh: blocks coactivator binding to human estrogen receptor beta; inhibition, % at 25.6 µM; AID 633; TR-FRET ER-beta LBD / SRC1-Cy5 peptide binding; receptor agonist-loaded with 1 µM estradiol; 86,000 tested, 1.3% active;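 active = compounds whose percent inhibition of the receptor-coactivator binding signal exceeds about 50% in the single-dose screen, limit read from the data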;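 also: 0% = receptor plus peptide wells without compound and 100% = peptide-only wells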
ERa coact inh: ER-alpha (human) coactivator binding inhibition; P03372; TR-FRET ER-alpha LBD / SRC-1 peptide, estradiol-bound; inhibition, % at 25.6 µM; 86,000 tested, 1.7% active; AID 629; in the data active = inhibition above about 50%;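 also: 0% = receptor plus peptide control and 100% = peptide only without receptor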
EphB4 antag: EphB4-ephrin-B2 interaction antagonism; EphB4 LBD / TNYL-RAW-Alexa532 peptide, fluorescence polarization; inhibition, % at 7 µM; 97,000 tested, 0.15% active; P54760;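 active = inhibition above the screen-wide mean inhibition plus 3 SD, cut at about 15% in these data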;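 also: 0% = DMSO wells and 100% = excess unlabeled TNYL-RAW peptide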
Target sequence (P54760 whole entry, looked up, the tested form may be a part): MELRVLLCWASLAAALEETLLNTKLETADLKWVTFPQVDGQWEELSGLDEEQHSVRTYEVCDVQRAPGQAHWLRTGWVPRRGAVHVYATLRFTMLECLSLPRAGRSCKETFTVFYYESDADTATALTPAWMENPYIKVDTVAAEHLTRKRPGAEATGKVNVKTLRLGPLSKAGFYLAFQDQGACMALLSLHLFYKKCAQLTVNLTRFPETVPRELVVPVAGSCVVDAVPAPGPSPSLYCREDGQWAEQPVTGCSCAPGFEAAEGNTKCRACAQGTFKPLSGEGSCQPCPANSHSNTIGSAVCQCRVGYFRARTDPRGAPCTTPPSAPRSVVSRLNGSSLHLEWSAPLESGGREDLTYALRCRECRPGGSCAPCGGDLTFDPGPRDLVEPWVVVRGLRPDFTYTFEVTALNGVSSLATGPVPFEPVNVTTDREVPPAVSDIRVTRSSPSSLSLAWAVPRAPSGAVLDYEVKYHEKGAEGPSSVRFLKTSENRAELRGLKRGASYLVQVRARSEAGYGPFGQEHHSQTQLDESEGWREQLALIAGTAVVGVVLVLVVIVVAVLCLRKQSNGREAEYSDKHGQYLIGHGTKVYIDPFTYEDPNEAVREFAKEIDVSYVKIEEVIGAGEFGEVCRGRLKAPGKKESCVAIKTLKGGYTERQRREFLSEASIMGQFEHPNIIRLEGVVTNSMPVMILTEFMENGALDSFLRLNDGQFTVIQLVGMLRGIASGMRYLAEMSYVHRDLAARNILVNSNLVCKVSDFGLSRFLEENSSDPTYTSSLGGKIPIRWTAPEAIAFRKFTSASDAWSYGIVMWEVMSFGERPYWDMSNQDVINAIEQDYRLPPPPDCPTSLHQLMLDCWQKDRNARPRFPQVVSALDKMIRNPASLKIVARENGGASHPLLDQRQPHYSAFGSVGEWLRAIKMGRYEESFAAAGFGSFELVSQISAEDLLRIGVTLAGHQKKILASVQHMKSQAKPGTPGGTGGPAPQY
Starred values were filed as active, the others as inactive; . = no result given; [ ] = another dose, or the depositor's remark. Shown are actives, neighbours in structure and some others; about 3.2% of the full set was active somewhere.

SMILES | ERa SRC1 pot | Candida biofilm | MT1-MMP txn act | ERb coact inh | ERa coact inh | EphB4 antag
COC(=O)C1(CCSC)NC(c2ccco2)C2C(=O)N(C)C(=O)C21 (stereo not drawn) | 116.0 | -2.8 | 1 | -7.9 | -7.5 | -1.8
O=C(Nc1ccc2oc(-c3ccncc3)nc2c1)c1c(F)c(F)c(F)c(F)c1F | 265.7* | -4.0 | 1.1 | 10.9 | 22.2 | 0.1
Cc1cc(C)cc(NC(=O)Cn2cc3c(n2)CCCCC3)c1 | . | . | . | . | . | -0.8
O=C(CSc1nc2scc(-c3ccco3)c2c(=O)n1-c1ccccc1)NCC1CCCO1 (stereo not drawn) | 142.9 | 3.4 | 1.1 | 54.8* | 62.1* | -0.6
COc1ccc(CNC(=O)COC(=O)c2cc(-c3cccs3)nc3ccccc23)cc1OC | 72.4 | -3.6 | 0.9 | 5.8 | 36.6 | 11.9
CCOC(=O)c1cn2cccnc2n1 | 119.0 | 2.2 | 1.2 | 6.0 | 5.6 | -10.8
CCOC(=O)c1cnc(-n2nc(C)cc2C)nc1NCCc1ccccc1 | 90.8 | 7.8 | 1 | 1.6 | -5.7 | 6.0
CC1CCN(CCCNC(=O)c2coc3nc4ccccc4nc23)CC1 | 114.2 | . | 1.2 | -9.3 | -11.8 | 3.8
CCN(CC)C(=O)CSc1nc(N)c(C#N)c(-c2cccs2)c1C#N | 221.5*[fluorescence artefact?] | 4.2 | 1.2 | 1.7 | 17.3 | 2.9
O=S(=O)(NCC(O)COCc1ccco1)c1cccs1 (stereo not drawn) | 89.9 | 1.7 | 1.1 | 50.4* | 52.8*[fluorescence artefact?] | .
Cc1cc(C)n(-c2nc(-c3ccc(Cl)cc3)cs2)n1 | 100.5 | -0.2 | 1.4 | -0.8 | 12.9 | -0.1
O=c1c2ccccc2nc(-c2ccco2)n1CCCn1ccnc1 | 114.5 | 2.4 | 1.1 | -6.2 | -6.6 | -1.3
Cc1ccc(C(=O)Oc2ccc(Cl)c3cccnc23)cc1[N+](=O)[O-] | . | . | . | . | . | -2.9
CC(=O)OCc1c(C(F)(F)F)nn(C)c1SCc1ccc(Cl)cc1 | 83.9 | 6.8 | . | -1.9 | -4.1 | 6.8
COc1ccc2nc3oc(C(=O)Nc4ccc(OC)c(OC)c4)cc3cc2c1 | 108.3 | 3.6 | 1 | 41.4 | 63.0*[fluorescence artefact?] | -5.0
O=S(=O)(Nc1cccnc1Cl)c1ccc2c(c1)OCCO2 | 121.0 | 7.4 | 1.1 | 2.6 | 2.4 | -0.7
COc1ccc(CNC(=O)COC(=O)c2cc(-c3ccco3)nc3ccccc23)cc1 | 52.9 | 1.6 | 1.5 | 76.8* | 87.0*[fluorescence artefact?] | 10.6
COc1ccccc1C(=O)Nc1c2c(nn1-c1cccc(C)c1C)CS(=O)(=O)C2 | 410.2*[fluorescence artefact?] | 11.2 | 1.1 | -5.7 | 31.9 | -9.1
Fc1ccc(Cc2nnc(-c3cccs3)o2)cc1 | 124.7 | 24.1* | 1.4 | -2.5 | -11.5 | .
COc1ccc(CC(=O)Nc2c3c(nn2-c2cccc(C)c2C)CS(=O)(=O)C3)cc1 | 116.8 | 10.5 | 1.1 | -5.1 | 2.8 | -1.6
O=C(O)c1cc(-c2ccco2)nc2ccccc12 | 37.5 | 2.2 | 1.2 | 81.7*[fluorescence artefact?] | 74.2* | .
O=c1ccc(/C=C/c2ccccc2)nn1Cc1ccccc1Cl | 83.1 | 3.5 | 1 | 4.9 | 8.1 | -0.5
Oc1ccc(-c2cn3c(n2)SCC3)cc1O | 20.1 | 7.3 | 1.4 | 94.1*[fluorescence artefact?] | 74.8*[fluorescence artefact?] | -3.7
N#Cc1cc2ccccc2nc1SCc1cccnc1 | 306.5*[fluorescence artefact?] | 7.8 | . | -3.2 | -3.1 | .
COc1ccc(C(=O)c2c(C(F)(F)F)oc3c2C(=O)c2ccccc2C3=O)cc1 | 113.5 | -5.8 | 0.8 | 68.0* | 0.5 | 4.5
SMILES | ERa SRC1 pot | Candida biofilm | MT1-MMP txn act | ERb coact inh | ERa coact inh | EphB4 antag
O=C(Cn1nnc(-c2ccccc2NC(=O)c2ccco2)n1)Nc1ccccc1 | 286.3*[fluorescence artefact?] | 3.3 | 1 | 42.6 | 59.7*[fluorescence artefact?] | .
O=C(Cn1c(=O)n(Cc2ccco2)c(=O)c2c3c(sc21)CCCCC3)Nc1ccccc1 | 56.1 | 2.1 | 1.1 | 80.2* | 73.3* | -1.2
COc1cccc(-n2nnc3c(=O)n(Cc4ccc(C)cc4)cnc32)c1 | 120.8 | 1.7 | 1.2 | 3.4 | -1.2 | 6.9
C=CCN=C(NC#N)SCC(=O)c1cccc(OC)c1 | 104.6 | 7.5 | 2* | -14.9 | -16.8 | 4.6
CCOC(=O)c1c(NC(=O)CSc2nc(C)cc(C)c2C#N)sc(C(C)=O)c1C | 678.1*[fluorescence artefact?] | 2.5 | 1 | 49.1 | 61.2*[fluorescence artefact?] | -6.5
CCOc1ccc2c(c1)n([O-])c1c([n+]2=O)CCCC1 | 149.1 | 4.7 | 1 | 2.9 | 1.9 | .
Cn1cc(S(=O)(=O)N2CCN(c3ccccc3)CC2)c(=O)n(C)c1=O | 95.3 | -0.4 | . | -4.5 | -7.1 | 15.9*
COc1ccc(-c2csc(NC(=O)c3nc(-c4ccccc4)oc3C)n2)cc1 | . | . | . | . | . | -5.0
Cn1c(=O)c(C(=O)COC(=O)c2cc(C(F)(F)F)nc3c(C(F)(F)F)cccc23)c(N)n(Cc2ccccc2)c1=O | . | . | 1.1 | . | . | .
CCc1c(C#N)c(N)nc(SCC(=O)OCc2ccccc2)c1C#N | 206.8*[fluorescence artefact?] | 1.9 | 1.1 | 27.5 | 26.0 | 5.1
O=C(Nc1cnn(Cc2ccc(Cl)cc2Cl)c1)c1cc(-c2cccs2)on1 | 157.4 | 6.9 | 1.1 | 22.8 | 51.2*[fluorescence artefact?] | -12.3
COc1cccc(-c2noc(C3CCCN(S(=O)(=O)c4cccc(Cl)c4C)C3)n2)c1 (stereo not drawn) | 119.8 | 4.0 | 0.9 | 2.1 | -1.7 | -0.3
CC(C)C(=O)NC(C)C(c1cccs1)N1CCN(c2ccccc2)CC1 (stereo not drawn) | 97.6 | 10.4 | 1 | -14.8 | -21.1 | 0.0
CC(C)(C)NC(=O)C(c1ccc(F)cc1)N(Cc1ccco1)C(=O)c1csnn1 (stereo not drawn) | 102.4 | 0.1 | 1.1 | -4.7 | 4.4 | -2.9
Cc1ccc2cc(C#N)c(N3CCCN(S(=O)(=O)c4ccccc4)CC3)nc2c1 | 349.6*[fluorescence artefact?] | 7.0 | 1.1 | 26.8 | 31.7 | -3.0
Cc1ccc(C)c(CN2C(=O)C(C)Oc3ccc(C)cc32)c1 (stereo not drawn) | . | . | 1.1 | . | . | -0.3
CCOC(=O)C(CC)Sc1nnc2c3cc(C)ccc3n(C)c2n1 (stereo not drawn) | 82.7 | -1.2 | 1.1 | -7.9 | 8.8 | 7.0
O=C(OCC(=O)N1CCN(C(=O)c2ccco2)CC1)c1cc(-c2ccc(Cl)c(Cl)c2Cl)nc2ccccc12 | 121.1 | 8.3 | 1 | 14.5 | 38.2 | 2.4
c1cc2c3c(cccc3c1)C(N1CCN(C3=Nc4cccc5cccc3c45)CC1)=N2 | 203.2*[fluorescence artefact?] | 8.5 | . | 10.1 | 33.8 | -3.7
O=C1c2ccccc2-c2onc3ccc(NCCCn4ccnc4)c1c23 | 89.1 | 7.4 | . | 27.0 | 69.9*[fluorescence artefact?] | 106.8*[fluorescence artefact?]
CCOC(=O)c1ccc(Nc2ncnc3c2cnn3C)cc1 | 110.8 | 5.5 | 1.1 | 72.1*[fluorescence artefact?] | -2.7 | -9.2
OCCCn1c(-c2ccccc2)n[nH]c1=S | 95.4 | 7.1 | 1.5 | -10.9 | -11.6 | 5.4
O=C(CSc1n[nH]c(-c2ccco2)n1)Nc1sc2c(c1C(=O)Nc1ccccc1)CCCC2 | 77.8 | 3.7 | 1 | 35.3 | 50.6* | -1.7
Cc1cc(C)c(C(=O)COc2cccnc2[N+](=O)[O-])cc1C | 54.1 | 4.1 | 1.1 | 88.8* | 54.7*[fluorescence artefact?] | -0.2
Cc1ccccc1NC(=O)CSc1nc(N)c(C#N)c(-c2cccs2)c1C#N | 319.3*[fluorescence artefact?] | 5.3 | 0.9 | 50.6*[fluorescence artefact?] | 29.4 | -9.6
COc1ccc(OC)c(NC(=O)c2cc(-c3ccc(C)cc3O)n[nH]2)c1 | 120.0 | 6.6 | 1.1 | 40.5 | 69.7* | 1.5
